Among all 53,000 sequences or so, about 3,700 (7%) were called active. This excerpt belongs to a sample that is enriched for actives. A number with no mark means an inactive call.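 How the source made its calls: active means gene knockdowns whose robust z-score for IL-1 alpha signal is at least 2 or at most -2, so actives lie on both sides; inactive means the rest.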

This test is described as follows: Components of the Cytosolic LPS Sensing Pathway: Gene Identification via Genome-wide siRNA Screen.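 Further: robust z of the log signal after scaling to non-targeting control siRNA wells of the plate.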 The conditions noted are these: RAW264.7 macrophages, IL-1a HTRF, actives lie on both sides, screened at 100 nM (by protocol), cells primed 5 h with Pam3CSK4 first. In short, it runs like this:
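IL-1a HTRF of supernatants after 24 hour LipidA transfection of Pam3CSK4-primed (5 hours) RAW264.7 cells, 48h post-siRNA transfection (100 nM). Scores: percent of plate negative-control median, then log-based robust z-score.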
A general note: TR-FRET usually uses a lanthanide donor and a delayed reading to cut background.
For the sequence GGCCUGCUUUGUUCUGAAUTT against Olfr846, the z-score was -2.53 (active). To GCCCUCAACCAUAAUUCAATT against Zscan21 belongs 2.15 (active). To GGUGCCAACCUCAAUUCAUTT against Hnf4a belongs 1.9; to CGAAGAGAUCAGUAAUAUGTT against Kif21a, 0.31.

With GCCAGGAAUAGUGAUUAUUTT against Atp11c, the z-score was -1.19.

Take CGCGAGCUCAGAAUACAUGTT against Btn1a1: the z-score was 2.5 (active).

For the sequence UGCAUGGACUUACGAAAGATT against Tas2r115, the z-score is 0.454.

With GGGUAUAUUUGGAACUACGTT against Ppa1, the z-score is -1.2. To GGAUGAGCAGAUGCUCCAATT against Mtmr7 belongs 0.451; to AAGGUCGUUUACAUGAACATT against Fbxw20, 1.19; to GGUAGAUGAUGAAAAACAATT against Erich3, -2.02 (active). With GGAAUAUUACCAGUCGGAATT against Marveld3, the z-score is 0.469. GGUUGUGAUGUGGUGGUCATT against Mdh2: the z-score is 1.3.

Turning to GGACUUAUGAGCAAAUAAATT against Rprd1a, the z-score is 0.494. To GGCUGUGCAAGCAAAACCUTT against Mad1l1 belongs -1.43.

Turning to GGCUAUUUUGCUGUACCUCTT against Gbgt1, the z-score was 0.589. For GCAUGAAUCGUGCGAAGAUTT against Zfp871, the z-score is 0.903. On to GGUCUACUGGCGUAAUUACTT against Vsig4, for which the z-score is -0.365. As for GGGAAAGACCAUGUUUGUATT against Ttbk2, the z-score is 0.493. Take GGAAAUCUACAUCAUGGCUTT against Ift140: the z-score was -2 (active).

CCUUAUCUGGAGUGCGAGATT against Gpr158: the z-score was 0.452. Turning to GGCGAGAAAUUCUUCACAUTT against Plxna3, the z-score is -1.51. In the case of CAGAAUUCAGAUAAUCUUGTT against Defb22, the z-score is 1.06.

Take CCUACAGAGGUGCCAUUGUTT against Naa60: the z-score was -0.244. As for GGUGGUUUGUGUUACAUUUTT against Ifnar2, the z-score was 2.38 (active). In the case of CCGUUACCUUUUAAGCCUGTT against Socs6 it was -1.2; in that of GCGAGAUGCCAACAAACUGTT against Pacs1, 0.678. CCGUCUUCACCUGAUACAGTT against Ube2d2b: the z-score is 0.501. Consider GCACUCUCUACUCUAUUAATT against Ackr2, for which the z-score is 2.68 (active). On to GCUCUCACAGGAUAAGGCUTT against Cryga, for which the z-score was -0.126. To GGUCAAGGAGUUCAUUCUGTT against Matn2 belongs -1.33. To GGAGCUGACGUGCUACUUATT against Speg belongs 2.6 (active); to GGCUGUGCUCCUUGUUAGUTT against Olfr1143, -0.083. With GGAGCUUGCUCAGACUACUTT against Cct8, the z-score was -0.914. Regarding GGUUGGUAGACUGUGCUUGTT against Hgsnat, the z-score was -2.56 (active).

As to GGAGGAAUACAAAUUCAAGTT against Vamp5, the z-score was 1.37. GGUUUUUGAGUGGGAGACCTT against Khdc3: the z-score is -0.578. In the case of GGAGCAGUCUAUCUUUGGUTT against Dbn1 it was 1.3; in that of GGAUUUUUGAUGAUGUGUCTT against Arfgap1, -0.795. In the case of GGUGUGUGAACCAUGUGUGTT against Olfr157 it was -1.03; in that of GGAAAUCCAUCGUUAUUCUTT against Abca8a, 2.08 (active).

Take GGUCAGCGUGGAGUCAAUATT against Fam184b: the z-score is -1.92. Consider GCUGACCAUUUUGAUGCCCTT against Adi1, for which the z-score is -0.0381. As for GGUAGAAAUUUACCUCAUUTT against Dusp4, the z-score is -1.42.

For CGAGGACUACUAGAAGAAATT against Trpc1, the z-score was 2.36 (active). To GCUUGUGUCACCUACGGAATT against Mterf2 belongs 0.944. To “GCAUCACUUACAGAUAGACTT against Olfr305” belongs -1.21. With GGGUACCUCGUGGUACAUUTT against Rapgef3, the z-score was 0.352. To UAUUCUAUCCGAACACCUUTT against Gm4884 belongs 2.19 (active); to GGAAGCAUUCCAAUGGUAGTT against Cyp2c39, -0.532. In the case of GGGCUCUACAGUUUUUAAUTT against Atp5g3 it was 1.31; in that of GGAGCUUGACAUUCUGGAATT against Tmco4, 0.766.

As to CCGAAAUUUUGAGUACUGUTT against Vmn1r67, the z-score is 0.285. For GGGUUUUCAAAGACAAGAUTT against Frmd6, the z-score was 1.47. To CCGUAAGUCUCGGAUCUCCTT against Plcxd1 belongs 0.373; to GGAAUAUCAGCCAUAAGUUTT against Cplx4, 1.78. To GGUUCUGACUUGAGAAAACTT against Clba1 belongs 1.41; to GCCUCAUCGUAUAUAAAAUTT against Atp5mpl, -1.64. In the case of GAUCAGAUGUUUGGGACUUTT against Olfr512 it was 2.25 (active). Regarding GGAGAAAGACCAUUACUGUTT against Ly6e, the z-score is 1.63. For GGAGGGUGAAGAGAAUGGUTT against R3hdm2, the z-score is 1.14. In the case of GGCAAUGGCUUGGUCUUUUTT against Mapk6 it was 0.0141; in that of GGAAAUGAGUGAAGAUGAATT against Cdk11b, -0.186; in that of GGGUGAGAAAAUUCACGAGTT against Tubg2, 0.536. On to CCGCCAUAGGCUCCUUCAATT against Acat3, for which the z-score was 0.915. In the case of GGCCUUUCAUGAAAGCUCATT against Ublcp1 it was -3.07 (active). In the case of GGGAGAAUCGAACUAUAAATT against Raver1, the z-score was -0.477. In the case of GCGCAAACAACACAUCGUCTT against Ccpg1 it was 0.503; in that of GCCUCCAGAACUCACUGCATT against Hes3, -2.04 (active).

For the origin of these results see PubChem BioAssay AID1508600 (Functional Genomics Laboratory (NCATS/FGL), 2020).
